Experimental data published in PubChem BioAssay (NCI).
This is part of a sample that, as a whole, favours compounds with a hit. Of some 83,000 tested, about 20% had one in any assay.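 Note: values are percent growth. 100 is the growth of untreated cells, values between 100 and 0 indicate rising inhibition; between -100 and 0 indicates cell death.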 A number with no mark means an inactive call. Activity calls are given as the source filed them. The calls were made as follows: active = growth percent below 10; inactive = the rest.

Columns and labels:
Experiment in all cases: NCI-60 one-dose screen, 48 h (100 = growth as untreated, 0 = no growth, -100 = all killed)
Conditions in all cases: 10 µM unless noted
SR leukemia = system: SR leukemia
RPMI-8226 leukemia = system: RPMI-8226 leukemia
OVCAR-8 ovarian = system: OVCAR-8 ovarian
OVCAR-5 ovarian = system: OVCAR-5 ovarian
OVCAR-4 ovarian = system: OVCAR-4 ovarian
SK-OV-3 ovarian = system: SK-OV-3 ovarian
IGROV1 ovarian = system: IGROV1 ovarian
OVCAR-3 ovarian = system: OVCAR-3 ovarian
HS 578T breast = system: HS 578T breast
T-47D breast = system: T-47D breast
BT-549 breast = system: BT-549 breast
MDA-MB-435 melanoma = system: MDA-MB-435 melanoma
SW-620 colon = system: SW-620 colon
MCF7 breast = system: MCF7 breast
HCT-116 colon = system: HCT-116 colon
HCC-2998 colon = system: HCC-2998 colon
KM12 colon = system: KM12 colon
NCI/ADR-RES ovarian = system: NCI/ADR-RES ovarian

Row | Compound | growth (SR leukemia) | growth (RPMI-8226 leukemia) | growth (OVCAR-8 ovarian) | growth (OVCAR-5 ovarian) | growth (OVCAR-4 ovarian) | growth (SK-OV-3 ovarian) | growth (IGROV1 ovarian) | growth (OVCAR-3 ovarian) | growth (HS 578T breast) | growth (T-47D breast) | growth (BT-549 breast) | growth (MDA-MB-435 melanoma) | growth (SW-620 colon) | growth (MCF7 breast) | growth (HCT-116 colon) | growth (HCC-2998 colon) | growth (KM12 colon) | growth (NCI/ADR-RES ovarian)
1 | C=CCn1c(C)nc2cc(Nc3nc(Cl)nc4ccccc34)ccc21 | 94.7% | 75.2% | 93.8% | 99.8% | 91.2% | 122% | 116% | 102% | 92.7% | 81.5% | 94.8% | 93.3% | 102% | 94.6% | 91.5% | 101% | 95.2% | –
2 | COc1ccc(-c2cc(-c3ccc(Nc4nc(Nc5ccc(Cl)cc5)nc(Nc5ccc(Cl)cc5)n4)cc3)nc(N)c2C#N)cc1 | 5.37% (active) | -23.5% (active) | 39.8% | 37% | 14.6% | 104% | 6.53% (active) | -15.5% (active) | 29.2% | 3.86% (active) | -55.3% (active) | -1.59% (active) | -3.93% (active) | 32.4% | 20.2% | -8.77% (active) | 27.7% | –
3 | Fc1ccc(CNc2c3ccccc3nc3ccccc23)cc1F | 17% | 26.9% | 32.1% | 44.6% | 35.4% | 55.7% | 22.8% | 68.9% | 64.8% | 47.9% | – | 49.2% | 23.7% | 12.9% | – | 2.15% (active) | 53.3% | 27.6%
4 | COC(=O)[C@]12CC[C@@H](C)[C@H](C)[C@@H]1C1=CC[C@@H]3[C@@]4(C)C(C=O)=C[C@@](C)(COS(C)(=O)=O)C4[C@H](O)C[C@@]3(C)[C@]1(C)CC2 (stereo partly drawn) | -33.3% (active) | -10.7% (active) | -50.1% (active) | -38.3% (active) | -52.8% (active) | -35.2% (active) | -13.4% (active) | -88.7% (active) | -30.6% (active) | -29.4% (active) | -49.6% (active) | -21.5% (active) | -51.4% (active) | -16% (active) | -85.3% (active) | -85% (active) | -75.4% (active) | –
5 | O=C(c1ccccc1)N1N=C(c2ccccc2)CC1c1nnc2n(Cc3ccccc3)c(=O)c3c4c(sc3n12)CCCC4 (stereo not drawn) | -16.1% (active) | 91.6% | 106% | 133% | 108% | 106% | – | 112% | 109% | 122% | 115% | 97.9% | 105% | 96.4% | 95.1% | 125% | 82.4% | 118%
6 | C=C1C(=O)O[C@H]2[C@H]1CC/C(CNC(=O)/C=C/c1ccc(Cl)cc1Cl)=C\CC[C@@]1(C)O[C@@H]21 | -28.8% (active) | -33.1% (active) | -28.7% (active) | – | -52.7% (active) | 20.3% | -32.7% (active) | -100% (active) | -4.31% (active) | -61.2% (active) | -53.1% (active) | 4.95% (active) | -51.6% (active) | -59.9% (active) | -73.9% (active) | -93.3% (active) | 20% | 2.07% (active)
7 | CN(C)CC1=NC2SC=C(c3ccccc3)C2C(=O)N1CC#N (stereo not drawn) | 70.4% | 49.6% | 97.1% | 89.7% | 85.3% | 119% | – | 110% | 118% | 86.8% | – | 95.3% | 104% | 121% | 103% | 97.5% | 101% | 98.1%
8 | CC1(C)OC2C(CO[Si](C)(C)C(C)(C)C)OC(n3c(I)c(C#C[Si](C)(C)C)c(=O)[nH]c3=O)C2O1 (stereo not drawn) | 63.6% | -12.2% (active) | 88.6% | – | -68.4% (active) | 111% | 96.7% | -41.1% (active) | 3.19% (active) | 96.2% | 118% | 83% | -43% (active) | 106% | 71% | -51% (active) | 107% | 82.7%
9 | Cc1c(O)cc(-c2cnc(N/N=C\c3ccc(Cl)cc3)s2)c(O)c1C | 58.3% | 41.5% | 60.7% | – | 61.7% | 104% | 83.5% | 90.3% | 77.6% | -11.2% (active) | 67.3% | 97.5% | 107% | 71.1% | 94.6% | 111% | 86.5% | 80.5%
10 | COc1ccc(-c2csc(C3=C(O)CN(C(C)C)C3=N)n2)cc1OC | 57% | 56.3% | 91% | 96.6% | 117% | 124% | – | 117% | 110% | 91.4% | 112% | 116% | 104% | 129% | 96.3% | 116% | 99.6% | 98.5%
